Results filed as inconclusive are left out. A call without a number means that no potency is given here. Values without a mark were called inactive. Activity calls are given as the source filed them. Calls come from the whole dose curve; as a rule, active = well fitted inhibition curve with a large enough effect; inconclusive = small, poorly fitted or top-dose-only effect; inactive = flat fitted curve, though single readings scatter.
Test: P-glycoprotein substrates identified in KB-8-5-11 adenocarcinoma cell line, qHTS therapeutic library screen (AID 1346987); note: nearly all actives have a fitted effect of over 65% in size
Settings: KB-8-5-11 (P-gp overexpressing) viability, CellTiter-Glo, 72 h; series mostly up to 44.5 µM
Method in brief: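 Compounds are pinned in dose-response onto KB-8-5-11 cells (500 cells/well, colchicine-free medium) and left 72 h at 37 degree C. CellTiter-Glo luminescence then yields AC50 values.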

Compound	Potency	activity change, negative = cytotoxicity	outcome
C[C@@H]1C(=O)O[C@H]2CC34[C@H]5C[C@@H](C(C)(C)C)C36[C@@H](OC(=O)[C@@H]6O)OC4(C(=O)O5)[C@]21O (stereo not given in full)	inactive		
CC1CCC2C(C(=O)O)=CC3CC(C)(C)CC132 (stereo not given)	inactive		
CCc1cc2c(=O)c(-c3nc4ccccc4s3)coc2c(CN2CCCCC2)c1O	inactive		
CCC/C=C/C(=O)O[C@H]1CC(C)(C)CC2[C@]13[C@H](O)O[C@@]21CCC2[C@@]4(C)CC[C@H](O[C@@H]5O[C@H](C(=O)O)[C@@H](O)[C@H](O[C@@H]6O[C@H](CO)[C@H](O)[C@H](O)[C@H]6O[C@@H]6O[C@@H](C)[C@H](O)[C@@H](O)[C@H]6O[C@@H]6OC[C@](O)(CO)[C@H]6O)[C@H]5O[C@@H]5O[C@H](CO)[C@H](O)[C@H](O)[C@H]5O)C(C)(C)C4CC[C@@]2(C)[C@]1(C)C[C@H]3OC(C)=O (stereo not given in full)		0.402% [at 9.29 µM]	
COc1cc(/C=C/C(=O)OC(C)(C)C(OC2OC(CO)C(O)C(O)C2O)C(=O)OCc2ccc(OC3OC(CO)C(O)C(O)C3O)cc2)ccc1O (stereo not given)	inactive		
O=S(=O)(O)O	inactive		
CCCCC/C=C\C/C=C\CCCCCCCC(=O)O	inactive		
CC(C)C1=CC2=CCC3[C@](C)(CCC[C@@]3(C)C(=O)O)C2CC1=O (stereo not given in full)	inactive		
Cn1c(=O)cc(N2CCCC(N)C2)n(Cc2ccccc2C#N)c1=O (stereo not given)	inactive		
CC(O)C(O)/C=C/C=C/C(=O)O[C@@H]1C=C2COC(=O)[C@]2(O)[C@@]2(C)CCCC(C)(C)C12 (stereo not given in full)	inactive		
C=CCc1ccc(O[C@@H]2O[C@H](CO[C@@H]3O[C@@H](C)[C@H](O)[C@@H](O)[C@H]3O)[C@@H](O)[C@H](O)[C@H]2O)cc1	inactive		
C=C(C)C1CC2(CO)C(=CC1=O)CCC(O)C2C (stereo not given)	inactive		
Cc1nnc(C(C)C)n1C1CC2CCC(C1)N2CCC(NC(=O)C1CCC(F)(F)CC1)c1ccccc1 (stereo not given)	inactive		
CC1(C)CC2C3=CCC4C5(C)CCC(OC6OC(CO)C(O)C(OC7OC(CO)C(O)C(OC8OC(CO)C(O)C(OC9OC(COC%10OC(CO)C(O)C(O)C%10O)C(O)C(O)C9O)C8O)C7O)C6O)C(C)(C)C5CCC4(C)C3(C)CCC2(C(=O)O)CC1O (stereo not given)		-1.4% [at 9.29 µM]	
Cc1cc(/C=C/c2ccc3cc(N(C)C)ccc3[n+]2C)c(C)n1-c1ccccc1	inactive		
COC(=O)C1=CO[C@@H](O[C@@H]2O[C@H](CO[C@@H]3O[C@H](COC(=O)/C=C/c4ccc(O)cc4)[C@@H](O)[C@H](O)[C@H]3O)[C@@H](O)[C@H](O)[C@H]2O)[C@@H]2C(CO)=CC[C@H]12	inactive		
COc1cc([C@@H]2c3cc4c(cc3[C@@H](O[C@@H]3O[C@@H]5CO[C@@H](C)O[C@H]5[C@H](O)[C@H]3O)[C@H]3COC(=O)[C@H]23)OCO4)cc(OC)c1O	inactive		
COc1cc(C[C@H]2COC(=O)[C@@H]2Cc2ccc(O)c(OC)c2)ccc1O	inactive		
C/C(=C/CCC(CO)C1CCC2(C)C3CCC4C(C)(C)C(OC5OC(CO)C(O)C(O)C5O)CC(O)C45CC35CCC12C)COC1OC(CO)C(O)C(O)C1O (stereo not given)	inactive		
COCCCNCC1COc2ccccc2O1 (stereo not given)	inactive		

Compound	Potency	activity change, negative = cytotoxicity	outcome
CC(=O)c1c(O)cc2cccc3c2c1CC(C)(O)O3 (stereo not given)	inactive		
C=C1[C@@H]2CC[C@@]3(C)[C@H](c4ccoc4)OC(=O)C[C@]13O[C@H]1CC(=O)C(C)(C)[C@H](CC(=O)OC)[C@]12C	inactive		
CC(=O)N1CCN(NC(=O)c2ccc(F)cc2)CC1	inactive		
C#Cc1cnc2[nH]c(=O)n(C(CC)CC)c2n1	inactive		
C/C=C/C=C/C=C/C(=O)O[C@@H]1C=C(CO)C(O)(C(=O)O)[C@@]2(C)CCCC(C)(C)[C@H]12 (stereo not given in full)	inactive		
O=C(O)c1cc(=O)c2c3nc4ccccc4oc-3cc(=O)c2[nH]1	inactive		
NC(=O)[C@H]1CCCCc2c1[nH]c1ccc(Cl)cc21	inactive		
CCC[C@@H]1C[C@@H](C(=O)N[C@H](C(C)Cl)[C@H]2O[C@H](SC)[C@H](O)[C@@H](O)[C@H]2O)N(C)C1 (stereo not given in full)	inactive		
COC(=O)[C@H](CC1C=NC=N1)NCC12CC3CC(CC(C3)C1)C2 (stereo not given in full)	inactive		
COc1cc(/C=C/C(=O)O[C@H]2[C@H](OC(=O)/C=C/c3cc(OC)c(O)c(OC)c3)O[C@H](CO[C@@H]3O[C@H](CO)[C@@H](O)[C@H](O)[C@H]3O)[C@@H](O)[C@@H]2O)ccc1O	inactive		
NS(=O)(=O)NCCNc1nonc1C(=Nc1ccc(F)c(Br)c1)NO	inactive		
CC(=O)N[C@H]1[C@H](O[C@H]2CC[C@@]3(C)C(CC[C@]4(C)C3CC=C3C5CC(C)(C)CC[C@]5(C(=O)O)[C@H](O[C@@H]5O[C@H](CO)[C@@H](O)[C@H](O)[C@H]5O)C[C@]34C)C2(C)C)O[C@H](CO[C@@H]2OC[C@H](O)[C@H](O)[C@H]2O[C@@H]2OC[C@@H](O)[C@H](O)[C@H]2O)[C@@H](O)[C@@H]1O (stereo not given in full)			inactive [at 9.29 µM]
C=C(NC(=O)C(=C)NC(=O)c1csc(C2=N[C@@H]3c4csc(n4)[C@H]4NC(=O)c5csc(n5)[C@H]([C@](C)(O)[C@@H](C)O)NC(=O)[C@H]5CSC(=N5)C(=CC)NC(=O)C([C@@H](C)O)NC(=O)c5csc(n5)[C@]3(CC2)NC(=O)[C@H](C)NC(=O)C(=C)NC(=O)[C@H](C)NC(=O)C([C@@H](C)CC)NC2C=Cc3c([C@H](C)O)cc(nc3C2O)C(=O)O[C@@H]4C)n1)C(N)=O (stereo not given in full)	inactive		
NCc1ccc(OCCCc2sc(-c3ccc4c(c3)/C(=N/Nc3nc5ccccc5s3)CCC4)nc2C(=O)O)cc1	inactive		
CCn1nnnc1NCc1ccc(C(C)C)cc1	inactive		
CCNC(=O)[C@H]1O[C@H](n2cnc3c(NCC(c4ccccc4)c4ccccc4)nc(C(=O)NCCNC(=O)NC4CCN(c5ccccn5)CC4)nc32)[C@H](O)[C@@H]1O	inactive		
CC(=O)O[C@@H]1C[C@@]23C[C@@]24CC[C@H](OC2OC[C@@H](O)[C@H](O)[C@H]2O)C(C)(C)[C@@H]4CC[C@H]3[C@]2(C)CC3OC4(C[C@@H](C)C3[C@@]12C)OCC1(C)OC14 (stereo not given in full)	inactive		
COc1ccc2cc(OCC3(C(=O)O)CN(C(=O)c4ccc(F)cc4)C3)ccc2c1	inactive		
CC1(C)CCC[C@@]2(C)[C@H]1[C@H](O)C=C1COC(=O)[C@@]12O	inactive		
C=C1C2(CCC(=O)OC2(C)C)CC(OC(=O)/C(C)=C/C)C2(C)C13OC14C(=O)OC(C)(C(=O)C12C(=O)OC4C)C3OC(C)=O (stereo not given)	inactive		

Reference: PubChem BioAssay (NCATS)
